Laboratory results reported in PubChem BioAssay (NCATS).
Inconclusive results are not listed. Active and inactive are the calls of the source. The call rests on the fitted dose curve; in most records, active means well fitted inhibition curve with a large enough effect; inconclusive means small, poorly fitted or top-dose-only effect; inactive means flat fitted curve, though single readings scatter.

Experiments:
Experiment in all cases: qHTS profiling for inhibitors of Plasmodium falciparum proliferation (AID 504749); further: nearly all actives have a fitted effect of over 60% in size
Conditions in all cases: P. falciparum in erythrocytes, SYBR Green DNA, 72 h; series mostly up to 28.7 µM
CP329 = tested on: CP329
How it was run: (§1)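 Quantitative HTS: compounds pinned into medium, infected erythrocytes added (0.3% parasitemia, 2.5% hematocrit), 72 h culture at 37 C under 5% CO2. Saponin/Triton lysis with SYBR Green I, overnight RT, then fluorescence read.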

CP335 = tested on: CP335
How it was run: as §1

DFO2036 = tested on: DFO2036
How it was run: as §1

DIV14 = tested on: DIV14
How it was run: as §1

DIV17 = tested on: DIV17
How it was run: as §1

DIV30 = tested on: DIV30
How it was run: as §1

Dd2 = tested on: Dd2
How it was run: as §1

ECU = tested on: ECU
How it was run: as §1

FAB9 = tested on: FAB9
How it was run: as §1

GB4 = tested on: GB4
How it was run: as §1

HB3 = tested on: HB3
How it was run: as §1

ICS = tested on: ICS
How it was run: as §1

JCK = tested on: JCK
How it was run: as §1

N140 = tested on: N140
How it was run: as §1

P94_40 = tested on: P94_40
How it was run: as §1

PAD = tested on: PAD
How it was run: as §1

PC15 = tested on: PC15
How it was run: as §1

PC26 = tested on: PC26
How it was run: as §1

PC49 = tested on: PC49
How it was run: as §1

P93_24 = tested on: P93_24
How it was run: as §1

Measured: outcome

CCOC(=O)C(CCc1ccccc1)NC(C)C(=O)N1Cc2ccccc2CC1C(=O)O (centres undefined)
not listed: P93_24
inactive: all other assays above

CCc1cccc2c3c([nH]c12)[C@@](CC)(CC(=O)O)OCC3
inactive: all assays above
